The values below come from PubChem BioAssay (EPA / NIEHS).

Each structure is given as a SMILES string. The source made the active and inactive calls. How the source made its calls: active means hit-call score of the fitted dose curve at least 0.9, where 1 is the maximum; inactive means score below 0.9.

The nature of this test: BSK_3C_Vis: BioMAP Diversity Plus: 3C Assay for Morphology Visualization (AID 2283025).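 Further: fitted both ways so gain or loss versus DMSO counts.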 The settings on record: primary human endothelial cells (HUVEC). As for the experimental part:
BSK_3C is a cell-based, multiplexed-readout assay that uses umbilical vein endothelium, a human vascular primary cell, with measurements taken at 24 hours after chemical dosing in a 96-well plate.BSK_3C_Vis is an assay component measured in the BSK_3C assay. It measures NA related to cell morphology using light microscopy technology.Data from the assay component BSK_3C_Vis was analyzed into 1 assay endpoint. This assay endpoint, BSK_3C_Vis, was analyzed with bidirectional fitting relative to DMSO as the negative control and baseline of activity. Using a type of morphology reporter, gain or loss-of-signal activity can be used to understand changes in the background control. Furthermore, this assay endpoint can be referred to as a secondary readout, because this assay has produced multiple assay endpoints where this one serves a background control function. To generalize the intended target to other relatable targets, this assay endpoint is annotated to the cell morphology intended target family, where the subfamily is cell conformation.
The levels of cell surface (or secreted, indicated by the prefix "s") biomarker endpoints were measured by ELISA. Overt cytotoxicity to cells in confluent adherent cultures (all systems other than the BT system) was assessed by measuring total protein levels using sulforhodamine B (SRB) staining in parallel cultures at the time of biomarker measurements, indicated as SRB endpoints. For proliferation assays for adherent cell types, individual cell types are cultured at sub-confluence and relative cell numbers quantified by SRB staining at time points optimized for each system (48 h: 3C and CASM3C systems; 72 h: BT and HDF3CGF systems; 96 h: SAg system). SRB was performed by staining cells with 0.1% SRB after fixation with 10% TCA and reading wells at 560 nm.Viability and proliferation of PBMC (T cells) was quantified by Alamar Blue reduction for the SAg and BT systems. For PBMC viability (referred to as PBMC Cytotoxicity within the assay endpoint names), cells were plated (75,000/well in a 96-well plate) and then chemical samples added for 1 h before addition of activators, SEB and TSST-1 (20 ng/mL final concentration each). Cells were incubated for 90 h. Then, Alamar Blue (20 uL/well) (Invitrogen, Cat DAL1100) was added for 6 h, and the plates were read with a fluorescence microplate reader at 546/580 nm (excitation/emission). For PBMC proliferation, cells were plated and activated as above but incubated for only 16 h prior to addition of Alamar Blue. Plates were read after 6 h.
`Cc1ccc(Nc2ccc(O)c3c2C(=O)c2ccccc2C3=O)cc1`: the outcome was inactive.
As for `CCCCC/C=C/C=C/C=O`, the AC50 (as a rule, the midpoint of the concentration-response curve, whichever way the signal moves) was 37.4 µM (active).
Same read-out and setting: the value for `C=C(C)C(=O)O[C@H]1C[C@@H]2CC[C@@]1(C)C2(C)C` was 12.5 µM (active); that for `c1ccc2sc(SN(C3CCCCC3)C3CCCCC3)nc2c1` was 8.8 µM (active).
Consider `CC(=O)O[C@]1(C(C)=O)CC[C@H]2[C@@H]3C[C@H](C)C4=CC(=O)CC[C@]4(C)[C@H]3CC[C@@]21C`, for which the outcome was inactive.
On to `CC1CCC(C(C)CS)CC1S` (centres undefined), for which the AC50 is 37.1 µM (active).
On to `O=C(O)c1cn(-c2ccc(F)cc2)c2cc(N3CCNCC3)c(F)cc2c1=O`, for which the result was inactive.
As to `CCCCC(CC)COCCC#N` (centres undefined), the result was inactive.
As for `O=C1CCCCCCCCCCCCCCO1`, the AC50 is 14.4 µM (active).
For the compound `Nc1cc([N+](=O)[O-])ccc1Cl`, the outcome was inactive.
Same read-out and setting: the value for `CCc1c(C)cc(N)c(CC)c1N` was “inactive”; that for `C=C[Si](OCC)(OCC)OCC` was “inactive”; that for `CN(CCOc1ccc(CC2SC(=O)NC2=O)cc1)c1ccccn1` (centres undefined) was “inactive”.
Still for that read-out and setting: as for `c1ccc2c(c1)c1cccc3ccc4cccc2c4c31`, the entry is “inactive”.
`CC(=O)/C=C/C1=C(C)CCCC1(C)C`: the result was inactive.
Regarding `CC(C)(COC(=O)c1ccccc1)COC(=O)c1ccccc1`, the AC50 is 38.9 µM (active).
Turning to `O=C(O)c1cn(C2CC2)c2cc(N3CCNCC3)c(F)cc2c1=O`, the result was inactive.
Still for that read-out and setting: the value for `CCCCCCCCC=O` was “inactive”.
With `CC1COc2ccccc2N1C(=O)C(Cl)Cl` (centres undefined), the AC50 was 5.21 µM (active).
For `CC(=O)Nc1ccccc1O`, the result was inactive.
`CC(C)c1ccc(C(C)C)cc1`: the AC50 was 37.8 µM (active).
Take `Cc1ccc(O)c(C(C)(C)C)c1`: the AC50 was 13.4 µM (active).
For `O=P(c1ccccc1)(c1ccccc1)c1ccccc1`, the result was inactive.
On to `CCn1c2ccccc2c2cc(N)ccc21`, for which the AC50 is 8.8 µM (active).
With `O=[N+]([O-])c1cc(C(F)(F)F)ccc1Cl`, the outcome was inactive.
On the same count and under the same terms, the value for `N#Cc1ccc(CC(=NNC(=O)Nc2ccc(OC(F)(F)F)cc2)c2cccc(C(F)(F)F)c2)cc1` was “inactive”.
With `C#C[C@]1(O)CC[C@H]2[C@@H]3CCC4=Cc5oncc5C[C@]4(C)[C@H]3CC[C@@]21C`, the AC50 is 37.5 µM (active).
Regarding `CCCCCCCCCCCCCCCCCC(=O)OCC(CC)CCCC` (centres undefined), the outcome was inactive.
Turning to `CCCCC(CC)COC(=O)/C=C\C(=O)OCC(CC)CCCC` (centres undefined), the result was inactive.
Same read-out and setting: as for `CC(C)Oc1ccccc1O`, the entry is “inactive”.
As for `BrC1CCC(Br)C(Br)CCC(Br)C(Br)CCC1Br` (centres undefined), the AC50 is 8.03 µM (active).
On to `O=C(O)C[C@H](O)C[C@H](O)/C=C/c1c(C2CC2)nc2ccccc2c1-c1ccc(F)cc1`, for which the AC50 is 3.47 µM (active).
Consider `COC(=O)c1ccc(C)cc1`, for which the outcome was inactive.
Still for that read-out and setting: the value for `CNC[C@H](O)c1cccc(O)c1` was “inactive”.
In the case of `O=C1OC2(c3cc(Br)c(O)c(Br)c3Oc3c2cc(Br)c(O)c3Br)c2c(Cl)c(Cl)c(Cl)c(Cl)c21`, the AC50 was 8.63 µM (active).
On to `Cc1ccc2n[nH]nc2c1`, for which the outcome was inactive.
In the case of `O=C=NC1CCC(CC2CCC(N=C=O)CC2)CC1` (centres undefined), the AC50 is 37.5 µM (active).
As for `O=C(O)c1ccc([N+](=O)[O-])cc1`, the outcome was inactive.
The same measure, in the same setting: as for `CCCCCCCCCC=O`, the entry is “inactive”.
